Screens deposited in PubChem BioAssay by National Center for Advancing Translational Sciences (NCATS).
DT40 TDP1 no CPT = qHTS for Inhibitors of human tyrosyl-DNA phosphodiesterase 1 (TDP1): qHTS in cells in absence of CPT | Potency, µM (series often up to 46.2 µM), without a hit: at the top dose activity change, negative = growth inhibition, hits mostly inhibitors | hit rate 15% among 420,000 | AID 686978, 2013 | DT40 Tdp1-/- hTDP1 cells, no CPT, ATP luminescence, 48 h; also: nearly all actives have a fitted effect of over 55% in size
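Readout: luminescence from CellTiter-Glo after 30 min in the dark at RT. Cells: DT40 Tdp1-/- with stable hTDP1, 400/well. Exposure: compounds alone, ≥48 hr, 37 °C.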
Gal4-VP16 FLuc = counter-screen for ROR gamma inhibitors: Gal4-VP16 reporter; Drosophila S2 Gal4-VP16 UAS-luciferase, luminescence, 20 h; Potency, µM (top dose mostly 53.6 µM), for inactives: top-dose activity, negative = inhibition, usual class: inhibitors; hit rate 3.5% among 310,000; AID 2546;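 also: Gal4-VP16 expression switched on by copper sulfate through the metallothionein promoter; nearly all actives have a fitted effect of over 50% in size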
TDP1 cell CPT = DT40-hTDP1 cell growth loss with CPT. chicken DT40 Tdp1-/-;hTDP1 cells + 20 nM CPT, ATP luminescence, 48 h. Potency, µM (series often up to 46.2 µM), for the others: at the top dose activity change, negative = growth inhibition, hits mostly inhibitors. hit rate 12% among 420,000. AID 686979; also: nearly all actives have a fitted effect of over 55% in size
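Chicken DT40 Tdp1-/- cells stably complemented with human TDP1 were seeded at 400 cells/well in medium containing 20 nM camptothecin, exposed to pin-transferred compounds, and grown at 37 °C for at least 48 hr. Viability was read as ATP luminescence.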
12-LOX inh = blocks human arachidonate 12S-lipoxygenase; P18054; purified 12hLO, xylenol orange hydroperoxide absorbance; Potency, µM (doses to about 108 µM), for inactives: top-dose activity change, negative = inhibition, most hits filed as inhibitors; hit rate 1.1% among 580,000; AID 1671190
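Hydroperoxide product was detected by ferrous iron/xylenol orange as the 573 to 405 nm absorbance ratio. Arachidonic acid at 40 uM (final) was turned over for 30 min at room temperature by 150 nM human 12hLO, pH 7.0 Hepes buffer, after 15 min compound preincubation.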
ELG1 repair inh = blocks ELG1-dependent DNA repair in HEK293T cells; HEK293T ELG1-luciferase reporter, luminescence, 16 h; DNA damage induced by 5-fluorouridine; Potency, µM (top dose mostly 46.1 µM), inactives show at the highest dose activity change, negative = inhibition, actives largely listed as inhibitors; hit rate 2.3% among 330,000; AID 504467; also: nearly all actives have a fitted effect of over 55% in size
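5-Fluorouridine DNA damage + compound/DMSO, 2,000 cells/well, 16 h, 37 °C/5% CO2. ONE-Glo, 30 min RT, luminescence. Readout = decrease in reporter signal.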
RORgamma inh = blocks mouse ROR gamma transcriptional activity. hit rate 5.4% among 310,000. Drosophila S2 Gal4-RORgamma UAS-luciferase reporter, 20 h. Potency, µM (doses to about 53.6 µM), inactives show at the top dose activity change, negative = inhibition, actives largely listed as inhibitors. P51450. AID 2551; also: nearly all actives have a fitted effect of over 60% in size
Target sequence (P51450 whole entry, looked up, the tested form may be a part): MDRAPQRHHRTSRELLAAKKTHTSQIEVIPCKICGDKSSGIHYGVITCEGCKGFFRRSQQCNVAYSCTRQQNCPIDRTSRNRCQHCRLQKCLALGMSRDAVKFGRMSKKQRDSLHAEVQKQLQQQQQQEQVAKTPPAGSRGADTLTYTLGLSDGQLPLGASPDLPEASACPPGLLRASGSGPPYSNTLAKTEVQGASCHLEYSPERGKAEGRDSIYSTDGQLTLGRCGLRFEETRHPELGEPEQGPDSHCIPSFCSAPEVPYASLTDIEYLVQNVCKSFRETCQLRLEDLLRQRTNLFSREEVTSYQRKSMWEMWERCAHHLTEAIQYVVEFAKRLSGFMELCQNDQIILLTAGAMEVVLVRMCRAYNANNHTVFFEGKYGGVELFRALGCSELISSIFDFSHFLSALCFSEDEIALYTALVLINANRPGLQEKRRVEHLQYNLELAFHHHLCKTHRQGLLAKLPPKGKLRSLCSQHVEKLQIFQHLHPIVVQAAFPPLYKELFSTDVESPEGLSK
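Luciferase reporter read in Schneider cells carrying Gal4-RORγ (mouse) and UAS-Photinus luciferase; cells given compound 1 h before 700 uM copper sulfate induction, then incubated 20 h at ambient temperature.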
* = called active by the depositor; ? = inconclusive; nt = not tested or not shown; [ ] = remark or other dose. Compounds with a hit are over-represented: about 15% of the library has one in this group of screens. Calls follow the shape of the dose curve; as a rule, active = well fitted curve in the direction sought with a large enough effect; inconclusive = small, poorly fitted or top-dose-only effect, or another doubt; inactive = no such curve, though single readings can be large; an effect the other way counts as inactive or inconclusive. % is scaled to controls: 0 for no effect and ±100 for the full control effect; potency is read from the fitted curve at half-maximal effect.

SMILES | DT40 TDP1 no CPT | Gal4-VP16 FLuc | TDP1 cell CPT | 12-LOX inh | ELG1 repair inh | RORgamma inh
O=C(NNC1=C(C(=O)C(F)(F)F)CCC1)c1ccc(Br)cc1 | 16µM* | ? | ? | -14% | ? | ?
FC(F)Oc1ccc(N=C2SCC3CCCCN23)cc1 (configuration not stated) | 23µM* | -10% | ? | -5% | ? | ?
CCCCCCSc1cc(C)nc2ncnn12 | 12µM* | 5% | 16µM* | 12% | -4% | -12%
COc1ccc2nc(NC(=O)C3CCCN(S(=O)(=O)c4cccc5nsnc45)C3)sc2c1 (configuration not stated) | 16µM* | -1%[0.365 µM] | ? | 24% | 12µM* | 37%
CC(C)=CCNc1ncnc2c1ncn2[C@@H]1O[C@H](CO)[C@@H](O)[C@H]1O | nt | nt | nt | 7% | nt | nt
COc1ccc2c(c1O)C(=O)c1ccccc1C2=O | nt | 17% | nt | nt | 9% | -3%
N/C(COc1ccccc1)=N\NC(=O)c1cccnc1Oc1ccccc1 | ? | 1.4µM* | ? | 0% | 1% | ?
O=S(=O)(c1ccc(Cl)s1)N1CCN(CCc2ccccc2)CC1 | -26% | -16% | -21% | ? | 1% | 15%
O=C(NCCC1CCCCN1S(=O)(=O)c1cccs1)C(=O)Nc1ccccc1F (configuration not stated) | 23µM* | nt | ? | -6% | -14% | nt
CCOC(=O)c1ccc(NC(=O)c2cc3sccc3n2Cc2ccc(Cl)cc2)cc1 | 18µM* | nt | 21µM* | -15% | nt | nt
CCCn1nc(C(=O)OC(C)C(=O)NCc2ccc(F)cc2)c2ccccc2c1=O (configuration not stated) | nt | nt | nt | -31% | nt | nt
COc1ccc(/C=C/C2=CC(C)(C)NC(=S)N2)cc1OC | -10% | -16% | -27% | ? | -17% | 3.2µM*
CC(=O)OCC1(C)CN(c2ccccc2)NC1=O (configuration not stated) | ? | ? | 21µM* | 40µM* | ? | 13µM*
COc1ccc(C(=O)/C=C/c2ccc(OC(=O)c3cc(OC)c(OC)c(OC)c3)cc2)cc1 | 21µM* | 7.1µM* | ? | -21% | -1% | 1.8µM*
Cc1cc(Oc2nc3c(C)cccn3c(=O)c2/C=C(\C#N)S(=O)(=O)c2ccc(Cl)cc2)ccc1Cl | 23µM* | -1% | ? | -15% | 5% | 22%
COCCn1c(C)cc(C(=O)C(=O)Nc2nnc(CSCc3cccc(C)c3)s2)c1C | nt | nt | nt | 3% | nt | nt
O=C1CCCC/C=C\C[C@H](CC(=O)N(CCO)Cc2ccccc2)C(=O)N2CCC[C@@H]2CO1 | ? | nt | 16µM* | 8% | 8% | nt
CCNC(=O)c1n[nH]c2c1CN(C(=O)c1cccc(OC(F)(F)F)c1)CC2 | nt | nt | nt | 9% | nt | nt
Cc1nc(C(=O)NNC(=O)c2ccccc2Cl)c(C(F)(F)F)o1 | -19% | -15% | -23% | 136% | -15% | ?
COc1ccccc1NC(=O)N1CCCC(Cn2cnc3cccnc32)C1 (configuration not stated) | nt | nt | nt | 2% | nt | nt
Cc1ccoc1C(=O)N1CCC(Oc2ccccc2F)(C(=O)O)CC1 | nt | nt | nt | 11% | nt | nt
Cc1ccc(-c2nc3cccc(C)n3c2Nc2ccc(F)cc2)o1 | 10µM* | nt | ? | nt | nt | nt
CSC1=NC(C(Cl)(Cl)Cl)N=C(c2ccccc2)N1 (configuration not stated) | 3.7µM* | -1% | 2.6µM* | -18% | ? | 8%
O=C(c1ccccn1)N1CCCC(n2cc(-c3nc(-c4ccccc4)no3)nn2)C1 (configuration not stated) | nt | nt | nt | 22% | nt | nt
